{"source": "the supplement of paper PMC8728848", "binders": {"B1": {"name": "SLLPI (Mus musculus), Q9D9X8 (protein)", "chain": "MGICMSMYTQVLVPVDADGDHHILWSRFYERWGSCFNPCAGLVNCLPPHSSALYLCHRMEARSRAPRRQLCPPGITWLALAYLLSCLLASSKAKVFSRCELAKEMHDFGLDGYRGYNLADWVCLAYYTSGFNTNAVDHEADGSTNNGIFQISSRRWCRTLASNGPNLCRIYCTDLLNNDLKDSIVCAMKIVQEPLGLGYWEAWRHHCQGRDLSDWVDGCDF"}, "B2": {"name": "SLLPI (Homo sapiens), Q8IXA5 (protein)", "chain": "MVSALRGAPLIRVHSSPVSSPSVSGPRRLVSCLSSQSSALSQSGGGSTSAAGIEARSRALRRRWCPAGIMLLALVCLLSCLLPSSEAKLYGRCELARVLHDFGLDGYRGYSLADWVCLAYFTSGFNAAALDYEADGSTNNGIFQINSRRWCSNLTPNVPNVCRMYCSDLLNPNLKDTVICAMKITQEPQGLGYWEAWRHHCQGKDLTEWVDGCDF"}}, "assay_in_all_cases": "glycan array binding signal (z-score within array); higher = stronger binding", "conditions_in_all_cases": "glycan notation: IUPAC condensed, linker removed", "key": {"[1]": {"biological_target": "Fuc(a1-2)Gal(b1-3)GalNAc(b1-3)Gal", "outline": "(§1)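 Glycan array data came from 3228 arrays in the Consortium for Functional Glycomics database, and only arrays with an available protein sequence were kept. Glycan names were put into IUPAC-condensed notation, and columns mapping to the same glycan were averaged. The binding signal is a within-array Z-score, averaged across arrays of one protein sequence run at different concentrations or buffers and across linkers. A negative Z-score can be read as non-binding.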"}, "Fuc(a1-2)Gal(b1-4)GlcNAc": {"biological_target": "Fuc(a1-2)Gal(b1-4)GlcNAc", "outline": "as §1"}, "[2]": {"biological_target": "Fuc(a1-2)Gal(b1-4)GlcNAc(b1-3)Gal(b1-4)GlcNAc", "outline": "as §1"}, "[3]": {"biological_target": "Fuc(a1-2)Gal(b1-4)GlcNAc6S", "outline": "as §1"}, "[4]": {"biological_target": "Fuc(a1-2)[Gal(a1-3)]Gal(b1-3)GlcNAc", "outline": "as §1"}, "[5]": {"biological_target": "Fuc(a1-3)[Gal3S(b1-4)]GlcNAc6S", "outline": "as §1"}, "Gal(b1-2)Gal": {"biological_target": "Gal(b1-2)Gal", "outline": "as §1"}, "[6]": {"biological_target": "Gal(b1-3)GlcNAc(b1-2)Man(a1-3)[Gal(b1-3)GlcNAc(b1-2)Man(a1-6)]Man(b1-4)GlcNAc(b1-4)GlcNAc", "outline": "as §1"}, "[7]": {"biological_target": "Gal(b1-3)[Fuc(a1-4)]GlcNAc(b1-3)Gal(b1-4)[Fuc(a1-3)]GlcNAc", "outline": "as §1"}, "[8]": {"biological_target": "Gal(b1-4)GlcNAc(b1-3)[GlcNAc(b1-6)]Gal(b1-4)GlcNAc", "outline": "as §1"}, "Gal3S(b1-3)GlcNAc": {"biological_target": "Gal3S(b1-3)GlcNAc", "outline": "as §1"}, "Gal3S(b1-4)Glc6S": {"biological_target": "Gal3S(b1-4)Glc6S", "outline": "as §1"}, "[9]": {"biological_target": "Gal3S(b1-4)[Fuc(a1-3)]Glc", "outline": "as §1"}, "[10]": {"biological_target": "GlcNAc(b1-3)Gal(b1-3)GalNAc", "outline": "as §1"}, "[11]": {"biological_target": "GlcNAc(b1-4)GlcNAc(b1-4)GlcNAc", "outline": "as §1"}, "[12]": {"biological_target": "GlcNAc(b1-4)GlcNAc(b1-4)GlcNAc(b1-4)GlcNAc(b1-4)GlcNAc", "outline": "as §1"}, "[13]": {"biological_target": "Man(a1-2)Man(a1-2)Man(a1-3)Man", "outline": "as §1"}, "[14]": {"biological_target": "Man(a1-2)Man(a1-3)[Man(a1-2)Man(a1-6)]Man(a1-6)[Man(a1-2)Man(a1-2)Man(a1-3)]Man(b1-4)GlcNAc(b1-4)GlcNAc", "outline": "as §1"}, "[15]": {"biological_target": "Man(a1-2)Man(a1-3)[Man(a1-6)]Man(a1-6)[Man(a1-2)Man(a1-3)]Man(b1-4)GlcNAc(b1-4)GlcNAc", "outline": "as §1"}, "[16]": {"biological_target": "Neu5Ac(a2-3)Gal(b1-4)[Fuc(a1-3)]GlcNAc(b1-6)[Gal(b1-3)]GalNAc", "outline": "as §1"}, "[17]": {"biological_target": "Neu5Ac(a2-6)Gal(b1-4)GlcNAc6S", "outline": "as §1"}, "Fuc(a1-2)Gal(b1-3)GlcNAc": {"biological_target": "Fuc(a1-2)Gal(b1-3)GlcNAc", "outline": "as §1"}, "Fuc(a1-2)Gal(b1-4)Glc": {"biological_target": "Fuc(a1-2)Gal(b1-4)Glc", "outline": "as §1"}, "[18]": {"biological_target": "Fuc(a1-2)Gal6S(b1-4)GlcNAc", "outline": "as §1"}, "Fuc(b1-3)GlcNAc": {"biological_target": "Fuc(b1-3)GlcNAc", "outline": "as §1"}, "[19]": {"biological_target": "Gal(a1-3)[Gal(a1-4)]Gal(b1-4)GlcNAc", "outline": "as §1"}, "[20]": {"biological_target": "Gal(b1-3)GalNAc(b1-4)Gal(b1-4)Glc", "outline": "as §1"}, "[21]": {"biological_target": "Gal(b1-3)GlcNAc(b1-3)Gal(b1-4)Glc", "outline": "as §1"}, "[22]": {"biological_target": "Gal(b1-4)GalNAc(a1-3)[Fuc(a1-2)]Gal(b1-4)GlcNAc", "outline": "as §1"}, "[23]": {"biological_target": "Gal(b1-4)GlcNAc(b1-3)Gal(b1-3)GlcNAc", "outline": "as §1"}, "[24]": {"biological_target": "Gal3S(b1-3)[Fuc(a1-4)]GlcNAc", "outline": "as §1"}, "Gal6S(b1-4)Glc6S": {"biological_target": "Gal6S(b1-4)Glc6S", "outline": "as §1"}, "GalNAc(a1-3)Gal": {"biological_target": "GalNAc(a1-3)Gal", "outline": "as §1"}, "GlcA(b1-3)GlcNAc": {"biological_target": "GlcA(b1-3)GlcNAc", "outline": "as §1"}, "GlcA(b1-6)Gal": {"biological_target": "GlcA(b1-6)Gal", "outline": "as §1"}, "[25]": {"biological_target": "GlcNAc(b1-2)Gal(b1-3)GalNAc", "outline": "as §1"}, "GlcNAc(b1-3)Gal": {"biological_target": "GlcNAc(b1-3)Gal", "outline": "as §1"}, "GlcNAc(b1-3)Gal(b1-4)Glc": {"biological_target": "GlcNAc(b1-3)Gal(b1-4)Glc", "outline": "as §1"}, "[26]": {"biological_target": "Man(a1-3)[Man(a1-6)]Man(a1-6)[Man(a1-2)Man(a1-3)]Man(b1-4)GlcNAc(b1-4)GlcNAc", "outline": "as §1"}, "[27]": {"biological_target": "Neu5Ac(a2-3)Gal(b1-4)GlcNAc(b1-2)Man(a1-3)[GlcNAc(b1-2)Man(b1-4)GlcNAc(b1-2)Man(a1-6)]Man(b1-4)GlcNAc(b1-4)GlcNAc", "outline": "as §1"}, "[28]": {"biological_target": "Neu5Ac(a2-3)Gal(b1-4)[Fuc(a1-3)]GlcNAc(b1-3)Gal(b1-4)GlcNAc", "outline": "as §1"}, "[29]": {"biological_target": "Neu5Ac(a2-3)Gal(b1-4)[Fuc(a1-3)]GlcNAc(b1-3)Gal(b1-4)[Fuc(a1-3)]GlcNAc(b1-3)Gal(b1-4)[Fuc(a1-3)]GlcNAc", "outline": "as §1"}, "[30]": {"biological_target": "Neu5Gc(a2-3)Gal(b1-4)GlcNAc", "outline": "as §1"}, "[31]": {"biological_target": "Neu5Gc(a2-6)Gal(b1-4)GlcNAc", "outline": "as §1"}}, "note": "This excerpt belongs to a sample that is enriched for the strongest signals.", "data": [{"binder": "B1", "values": [{"measurement": "glycan array binding signal (z-score)", "setting": "[1]", "value": 0.084}, {"measurement": "glycan array binding signal (z-score)", "setting": "Fuc(a1-2)Gal(b1-4)GlcNAc", "value": -0.019}, {"measurement": "glycan array binding signal (z-score)", "setting": "[2]", "value": -0.448}, {"measurement": "glycan array binding signal (z-score)", "setting": "[3]", "value": 0.445}, {"measurement": "glycan array binding signal (z-score)", "setting": "[4]", "value": -0.779}, {"measurement": "glycan array binding signal (z-score)", "setting": "[5]", "value": 3.34}, {"measurement": "glycan array binding signal (z-score)", "setting": "Gal(b1-2)Gal", "value": 0.362}, {"measurement": "glycan array binding signal (z-score)", "setting": "[6]", "value": -0.288}, {"measurement": "glycan array binding signal (z-score)", "setting": "[7]", "value": -0.236}, {"measurement": "glycan array binding signal (z-score)", "setting": "[8]", "value": -0.03}, {"measurement": "glycan array binding signal (z-score)", "setting": "Gal3S(b1-3)GlcNAc", "value": 3.28}, {"measurement": "glycan array binding signal (z-score)", "setting": "Gal3S(b1-4)Glc6S", "value": 3.45}, {"measurement": "glycan array binding signal (z-score)", "setting": "[9]", "value": 1.15}, {"measurement": "glycan array binding signal (z-score)", "setting": "[10]", "value": 3.21}, {"measurement": "glycan array binding signal (z-score)", "setting": "[11]", "value": 1.92}, {"measurement": "glycan array binding signal (z-score)", "setting": "[12]", "value": -0.401}, {"measurement": "glycan array binding signal (z-score)", "setting": "[13]", "value": -0.502}, {"measurement": "glycan array binding signal (z-score)", "setting": "[14]", "value": -0.652}, {"measurement": "glycan array binding signal (z-score)", "setting": "[15]", "value": 0.317}, {"measurement": "glycan array binding signal (z-score)", "setting": "[16]", "value": -0.335}, {"measurement": "glycan array binding signal (z-score)", "setting": "[17]", "value": 3.29}]}, {"binder": "B2", "values": [{"measurement": "glycan array binding signal (z-score)", "setting": "[1]", "value": 1.93}, {"measurement": "glycan array binding signal (z-score)", "setting": "Fuc(a1-2)Gal(b1-3)GlcNAc", "value": -0.188}, {"measurement": "glycan array binding signal (z-score)", "setting": "Fuc(a1-2)Gal(b1-4)Glc", "value": 0.145}, {"measurement": "glycan array binding signal (z-score)", "setting": "[2]", "value": 0.263}, {"measurement": "glycan array binding signal (z-score)", "setting": "[18]", "value": 0.21}, {"measurement": "glycan array binding signal (z-score)", "setting": "Fuc(b1-3)GlcNAc", "value": -0.512}, {"measurement": "glycan array binding signal (z-score)", "setting": "[19]", "value": 0.947}, {"measurement": "glycan array binding signal (z-score)", "setting": "[20]", "value": -0.063}, {"measurement": "glycan array binding signal (z-score)", "setting": "[6]", "value": 0.777}, {"measurement": "glycan array binding signal (z-score)", "setting": "[21]", "value": 0.044}, {"measurement": "glycan array binding signal (z-score)", "setting": "[22]", "value": -0.332}, {"measurement": "glycan array binding signal (z-score)", "setting": "[23]", "value": -0.37}, {"measurement": "glycan array binding signal (z-score)", "setting": "[24]", "value": -0.205}, {"measurement": "glycan array binding signal (z-score)", "setting": "Gal6S(b1-4)Glc6S", "value": 1.85}, {"measurement": "glycan array binding signal (z-score)", "setting": "GalNAc(a1-3)Gal", "value": 1.65}, {"measurement": "glycan array binding signal (z-score)", "setting": "GlcA(b1-3)GlcNAc", "value": 0.16}, {"measurement": "glycan array binding signal (z-score)", "setting": "GlcA(b1-6)Gal", "value": -0.073}, {"measurement": "glycan array binding signal (z-score)", "setting": "[25]", "value": -0.634}, {"measurement": "glycan array binding signal (z-score)", "setting": "GlcNAc(b1-3)Gal", "value": 0.2}, {"measurement": "glycan array binding signal (z-score)", "setting": "GlcNAc(b1-3)Gal(b1-4)Glc", "value": 0.579}, {"measurement": "glycan array binding signal (z-score)", "setting": "[13]", "value": 3.65}, {"measurement": "glycan array binding signal (z-score)", "setting": "[26]", "value": 1.02}, {"measurement": "glycan array binding signal (z-score)", "setting": "[27]", "value": 4.44}, {"measurement": "glycan array binding signal (z-score)", "setting": "[28]", "value": 0.654}, {"measurement": "glycan array binding signal (z-score)", "setting": "[29]", "value": 0.311}, {"measurement": "glycan array binding signal (z-score)", "setting": "[30]", "value": -0.286}, {"measurement": "glycan array binding signal (z-score)", "setting": "[31]", "value": -0.251}]}]}
